Inhibition data for 40 compounds are collected here from PubChem BioAssay.

The structures appear in SMILES notation. Active and inactive are the calls of the source. How the calls were made is not given here.

As usually defined, the inhibition is the change of the read-out against control, counted positive when it falls.

The first assay has as its system Botulinum neurotoxin type F light chain protease (Clostridium botulinum). The assay can be described thus: Clostridium botulinum type F light chain protease inhibitors, microsphere substrate cleavage, validation (AID 588459). To be noted: multiplex microsphere protease substrate cleavage assay, flow cytometry; at 10 µM; active compounds read high. For orientation: In flow cytometry, cells or beads pass a laser one at a time.
As for `C#CCOc1ccc2c(C)cc(=O)oc2c1`, the inhibition was -2.9% (inactive).

For `O=C1[C@@H]2CSCN2C(=O)CN1Cc1ccc(F)cc1`, the inhibition is 1.2% (inactive).

As for `COc1ccccc1C(O)c1nccn1C` (stereo not given), the inhibition is 1.9% (inactive).

In the case of `COc1ccccc1/C=C/C(=O)OCCN1CCOCC1`, the inhibition was 3% (inactive).

For `C1COC(NC(C2CC2)C2CC2)=N1`, the inhibition is 3% (inactive).

For `CCCCNc1cc(C(=O)O)cc(S(N)(=O)=O)c1Oc1ccccc1`, the inhibition was 2.6% (inactive).

For the compound `CCc1cc(C(N)=S)ccn1`, the inhibition is 1.9% (inactive).

Turning to `Cc1ccsc1/C=C/C1=NCCCN1C`, the inhibition was -0.9% (inactive).

As to `CC1(C)C(=O)OC(C(=O)c2ccc(Cl)cc2)C(C)(C)C1=O` (stereo not given), the inhibition was 1.9% (inactive).

In the case of `CC1(C)NC(C(=O)O)Cc2c1[nH]c1ccccc21` (stereo not given), the inhibition is -1.6% (inactive).

Turning to `COc1ccc(C(=O)Nc2ccc(OC)c([N+](=O)[O-])c2)cc1Br`, the inhibition is 1.7% (inactive).

On to `CC(C)(C)NCC(O)COc1ccccc1C(=O)CCc1ccccc1` (stereo not given), for which the inhibition was -5.8% (inactive).

`CCCCCCCC(=O)OCC(=O)[C@@]1(O)CC[C@H]2[C@@H]3CCC4=CC(=O)CC[C@]4(C)[C@H]3[C@@H](O)C[C@@]21C`: the inhibition is -3.8% (inactive).

For the compound `Cc1ccc(C2CC(=O)C(C=NCCN3CCN(CC(=O)Nc4cc(C)cc(C)c4)CC3)=C(O)C2)cc1` (stereo not given), the inhibition was 2% (inactive).

Turning to `CNc1nc(Nc2ccccc2)nc(OCC(F)(F)F)n1`, the inhibition is 0.2% (inactive).

As for `CC12CN3CC(C)(CN(C1)C3c1ccc(Br)cc1O)C2` (stereo not given), the inhibition was -1.8% (inactive).

Turning to `CCOC(=O)c1c(O)c2c([nH]c1=O)CCCC2`, the inhibition was 2.3% (inactive).

Regarding `CN1CCC(=C2c3ccccc3CC(=O)c3sccc32)CC1`, the inhibition was 8% (inactive).

With `O=C(Nc1cccc(C(=O)O)c1)/C(=C\c1ccccc1)NC(=O)c1ccccc1`, the inhibition was 1.8% (inactive).

Regarding `O=C(Cc1ccccc1)NCC(=O)OCC(=O)c1ccccc1Cl`, the inhibition was 1% (inactive).

For the compound `Cc1ccc2[nH]c(=O)c(Cc3ccccc3)c(O)c2c1`, the inhibition is 0.6% (inactive).

In the case of `Cc1cccc(C)c1NC(=O)C1CCCCN1C` (stereo not given), the inhibition is -3.1% (inactive).

Take `CCN(CC)C1=C(Cl)C(=O)C(Cl)C12OCCO2` (stereo not given): the inhibition was 1% (inactive).

For the compound `CCc1cccc(OC2OC(CO)C(O)C(O)C2NC(C)=O)c1` (stereo not given), the inhibition is -0.7% (inactive).

As for `COc1ccccc1CCn1cnc2c3cc(C)ccc3n(C)c2c1=O`, the inhibition was -0.5% (inactive).

As to `COc1ccc(CCNC(=O)c2ccc(Cl)cc2)cc1OC`, the inhibition was 0.6% (inactive).

In the case of `COc1ccc(N2C(=O)C3CCCN3C2=O)cc1` (stereo not given), the inhibition is 1.8% (inactive).

As for `CC1/C(=C\c2ccc(Cl)cc2)C(=O)C2CC1C2(C)C` (stereo not given), the inhibition is 5.2% (inactive).

For the compound `CN(C)c1cc(NC(=O)CN2CCOCC2)c2ccccc2n1`, the inhibition was 0% (inactive).

With `CCOc1ccccc1Oc1coc2cc(OCC(=O)O)ccc2c1=O`, the inhibition was 0% (inactive).

In the case of `Cc1cc(O)c2/c(=N\N)c(-c3csc(C)n3)coc2c1`, the inhibition was -0.4% (inactive).

Take `CC1(C)Cc2ccccc2C(C(Cc2ccccc2)C(N)=O)=N1` (stereo not given): the inhibition was 0.5% (inactive).

On to `Nc1ccc(S(N)(=O)=O)cc1N`, for which the inhibition was 1.4% (inactive).

Consider `CC(C)c1ccc(/C=C/C(=O)O)cc1`, for which the inhibition is 1.6% (inactive).

Regarding `CC(C[N+](C)(C)C)OC(N)=O` (stereo not given), the inhibition was -0.5% (inactive).

For `COc1ccc2c(c1OC)C(=O)N1C2SC[C@H]1C(=O)NC1CC(C)(C)NC(C)(C)C1` (stereo not given in full), the inhibition is 3.2% (inactive).

For the compound `N=c1nc(N2CCCCC2)cc(N)n1O`, the inhibition is -2.3% (inactive).

Consider `CC1=C(C)C(=O)C(CCCCC#CCCCC#CCO)=C(C)C1=O`, for which the inhibition was -2.1% (inactive).

`O=c1[nH]cc(F)c(=O)[nH]1`: the inhibition is 0.6% (inactive).

Consider `CCNC(=S)Nc1ccc(OC(F)(F)F)cc1`, for which the inhibition is 2.2% (inactive).

The target of the next assay is Botulinum neurotoxin type A (Clostridium botulinum) (UniProt P0DPI0). The assay can be described thus: BoNT/A light chain protease inhibitors, biochemical, multiplex microsphere flow cytometry, validation set (AID 588460). The note with it: at 10 µM, active compounds read high.
Sequence of Botulinum neurotoxin type A (Clostridium botulinum) (P0DPI0 whole entry, looked up): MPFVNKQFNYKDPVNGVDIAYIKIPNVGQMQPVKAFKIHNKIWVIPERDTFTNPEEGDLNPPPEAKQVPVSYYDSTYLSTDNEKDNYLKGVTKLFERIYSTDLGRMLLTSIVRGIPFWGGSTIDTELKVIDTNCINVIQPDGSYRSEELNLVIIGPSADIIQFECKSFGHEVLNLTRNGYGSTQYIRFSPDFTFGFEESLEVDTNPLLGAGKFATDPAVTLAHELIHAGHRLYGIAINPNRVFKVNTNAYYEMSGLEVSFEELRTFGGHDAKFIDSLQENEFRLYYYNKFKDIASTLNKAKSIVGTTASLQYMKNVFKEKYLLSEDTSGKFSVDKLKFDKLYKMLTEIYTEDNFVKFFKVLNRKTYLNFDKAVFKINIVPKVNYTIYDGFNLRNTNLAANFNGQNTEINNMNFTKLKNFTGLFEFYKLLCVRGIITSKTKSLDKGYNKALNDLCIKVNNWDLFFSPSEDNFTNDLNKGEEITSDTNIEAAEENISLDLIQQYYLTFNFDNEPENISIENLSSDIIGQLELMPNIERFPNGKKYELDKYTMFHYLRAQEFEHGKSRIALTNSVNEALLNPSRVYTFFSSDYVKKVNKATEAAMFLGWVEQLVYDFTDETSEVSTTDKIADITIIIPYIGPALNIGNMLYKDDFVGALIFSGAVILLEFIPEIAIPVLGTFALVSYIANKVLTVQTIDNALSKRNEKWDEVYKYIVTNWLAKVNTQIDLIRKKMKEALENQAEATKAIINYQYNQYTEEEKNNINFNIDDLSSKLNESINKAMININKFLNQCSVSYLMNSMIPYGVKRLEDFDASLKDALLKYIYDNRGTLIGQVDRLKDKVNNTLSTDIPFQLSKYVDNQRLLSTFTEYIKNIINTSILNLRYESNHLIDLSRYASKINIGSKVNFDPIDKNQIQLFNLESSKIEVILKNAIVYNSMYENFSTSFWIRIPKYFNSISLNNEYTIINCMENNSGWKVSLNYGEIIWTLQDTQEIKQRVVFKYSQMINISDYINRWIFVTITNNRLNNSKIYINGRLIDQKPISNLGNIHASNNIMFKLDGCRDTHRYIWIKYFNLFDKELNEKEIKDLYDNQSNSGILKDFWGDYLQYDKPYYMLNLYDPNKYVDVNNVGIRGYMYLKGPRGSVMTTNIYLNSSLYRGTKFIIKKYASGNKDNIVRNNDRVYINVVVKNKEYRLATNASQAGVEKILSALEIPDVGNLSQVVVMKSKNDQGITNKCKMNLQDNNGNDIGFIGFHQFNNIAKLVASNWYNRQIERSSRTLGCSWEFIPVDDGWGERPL
Take `C#CCOc1ccc2c(C)cc(=O)oc2c1`: the inhibition is -2.2% (inactive).

For `O=C1[C@@H]2CSCN2C(=O)CN1Cc1ccc(F)cc1`, the inhibition is 0.7% (inactive).

On to `COc1ccccc1C(O)c1nccn1C` (stereo not given), for which the inhibition was -0.7% (inactive).

For the compound `COc1ccccc1/C=C/C(=O)OCCN1CCOCC1`, the inhibition was -2.1% (inactive).

`C1COC(NC(C2CC2)C2CC2)=N1`: the inhibition was -0.1% (inactive).

As to `CCCCNc1cc(C(=O)O)cc(S(N)(=O)=O)c1Oc1ccccc1`, the inhibition is 1.7% (inactive).

For the compound `CCc1cc(C(N)=S)ccn1`, the inhibition is 0.9% (inactive).

Consider `Cc1ccsc1/C=C/C1=NCCCN1C`, for which the inhibition is 1.6% (inactive).

Consider `CC1(C)C(=O)OC(C(=O)c2ccc(Cl)cc2)C(C)(C)C1=O` (stereo not given), for which the inhibition was 1.3% (inactive).

`CC1(C)NC(C(=O)O)Cc2c1[nH]c1ccccc21` (stereo not given): the inhibition is 1% (inactive).

As to `COc1ccc(C(=O)Nc2ccc(OC)c([N+](=O)[O-])c2)cc1Br`, the inhibition is -0.3% (inactive).

For the compound `CC(C)(C)NCC(O)COc1ccccc1C(=O)CCc1ccccc1` (stereo not given), the inhibition was -2% (inactive).

As for `CCCCCCCC(=O)OCC(=O)[C@@]1(O)CC[C@H]2[C@@H]3CCC4=CC(=O)CC[C@]4(C)[C@H]3[C@@H](O)C[C@@]21C`, the inhibition was 0.3% (inactive).

Turning to `Cc1ccc(C2CC(=O)C(C=NCCN3CCN(CC(=O)Nc4cc(C)cc(C)c4)CC3)=C(O)C2)cc1` (stereo not given), the inhibition is 0.6% (inactive).

As to `CNc1nc(Nc2ccccc2)nc(OCC(F)(F)F)n1`, the inhibition was 0.2% (inactive).

Turning to `CC12CN3CC(C)(CN(C1)C3c1ccc(Br)cc1O)C2` (stereo not given), the inhibition is -1.2% (inactive).

For `CCOC(=O)c1c(O)c2c([nH]c1=O)CCCC2`, the inhibition was -1.4% (inactive).

For `CN1CCC(=C2c3ccccc3CC(=O)c3sccc32)CC1`, the inhibition was 0.8% (inactive).

For `O=C(Nc1cccc(C(=O)O)c1)/C(=C\c1ccccc1)NC(=O)c1ccccc1`, the inhibition was 0.3% (inactive).

On to `O=C(Cc1ccccc1)NCC(=O)OCC(=O)c1ccccc1Cl`, for which the inhibition was -2.5% (inactive).

Regarding `Cc1ccc2[nH]c(=O)c(Cc3ccccc3)c(O)c2c1`, the inhibition is -0.4% (inactive).

In the case of `Cc1cccc(C)c1NC(=O)C1CCCCN1C` (stereo not given), the inhibition is -0.1% (inactive).

As to `CCN(CC)C1=C(Cl)C(=O)C(Cl)C12OCCO2` (stereo not given), the inhibition was 0.6% (inactive).

`CCc1cccc(OC2OC(CO)C(O)C(O)C2NC(C)=O)c1` (stereo not given): the inhibition is -0.7% (inactive).

Consider `COc1ccccc1CCn1cnc2c3cc(C)ccc3n(C)c2c1=O`, for which the inhibition was -1% (inactive).

`COc1ccc(CCNC(=O)c2ccc(Cl)cc2)cc1OC`: the inhibition was -1.4% (inactive).

For `COc1ccc(N2C(=O)C3CCCN3C2=O)cc1` (stereo not given), the inhibition was 0.4% (inactive).

Turning to `CC1/C(=C\c2ccc(Cl)cc2)C(=O)C2CC1C2(C)C` (stereo not given), the inhibition was 0.2% (inactive).

For `CN(C)c1cc(NC(=O)CN2CCOCC2)c2ccccc2n1`, the inhibition was -1.5% (inactive).

As to `CCOc1ccccc1Oc1coc2cc(OCC(=O)O)ccc2c1=O`, the inhibition is 1.4% (inactive).

`Cc1cc(O)c2/c(=N\N)c(-c3csc(C)n3)coc2c1`: the inhibition was -1% (inactive).

For the compound `CC1(C)Cc2ccccc2C(C(Cc2ccccc2)C(N)=O)=N1` (stereo not given), the inhibition was 1.1% (inactive).

Turning to `Nc1ccc(S(N)(=O)=O)cc1N`, the inhibition is -2.7% (inactive).

For the compound `CC(C)c1ccc(/C=C/C(=O)O)cc1`, the inhibition was -0.1% (inactive).

For `CC(C[N+](C)(C)C)OC(N)=O` (stereo not given), the inhibition is -0.4% (inactive).

Turning to `COc1ccc2c(c1OC)C(=O)N1C2SC[C@H]1C(=O)NC1CC(C)(C)NC(C)(C)C1` (stereo not given in full), the inhibition is -0.5% (inactive).

Regarding `N=c1nc(N2CCCCC2)cc(N)n1O`, the inhibition is -0.7% (inactive).

Consider `CC1=C(C)C(=O)C(CCCCC#CCCCC#CCO)=C(C)C1=O`, for which the inhibition was 0.4% (inactive).

For the compound `O=c1[nH]cc(F)c(=O)[nH]1`, the inhibition was -1.2% (inactive).

Take `CCNC(=S)Nc1ccc(OC(F)(F)F)cc1`: the inhibition is 2.8% (inactive).
